What was measured:
Experiment in all cases: thermal shift delta Tm vs DMSO control; higher = stronger stabilization (binding)
Conditions in all cases: 12.5 µM; protein concentration 2 µM
[1] = test system: LOC_OS01G01410-cb001
Procedure, shortened: (§1)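 Thermal shift values come from differential scanning fluorimetry on purified rice kinase domains made in E. coli, with melting temperatures obtained from Boltzmann fits. Samples of 19.5 μl held 2 μM kinase, 100 mM potassium phosphate pH 7.5, 150 mM NaCl, 10% glycerol, 5 × SYPRO Orange and compound in DMSO, and were heated from 25°C to 95°C at 0.05°C/s. Each shift is a triplicate mean relative to the DMSO-only protein sample.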

[2] = test system: LOC_OS01G02750-cb003
Procedure, shortened: as §1

[3] = test system: LOC_OS01G10900-cb004
Procedure, shortened: as §1

[4] = test system: LOC_OS01G13800-cb001
Procedure, shortened: as §1

[5] = test system: LOC_OS01G14860-cb001
Procedure, shortened: as §1

[6] = test system: LOC_OS01G21960-cb002
Procedure, shortened: as §1

[7] = test system: LOC_OS01G39600-cb002
Procedure, shortened: as §1

[8] = test system: LOC_OS01G48390-cb002
Procedure, shortened: as §1

[9] = test system: LOC_OS01G51400-cb002
Procedure, shortened: as §1

[10] = test system: T1, LOC_OS01G52050-cb004
T1 sequence (whole entry): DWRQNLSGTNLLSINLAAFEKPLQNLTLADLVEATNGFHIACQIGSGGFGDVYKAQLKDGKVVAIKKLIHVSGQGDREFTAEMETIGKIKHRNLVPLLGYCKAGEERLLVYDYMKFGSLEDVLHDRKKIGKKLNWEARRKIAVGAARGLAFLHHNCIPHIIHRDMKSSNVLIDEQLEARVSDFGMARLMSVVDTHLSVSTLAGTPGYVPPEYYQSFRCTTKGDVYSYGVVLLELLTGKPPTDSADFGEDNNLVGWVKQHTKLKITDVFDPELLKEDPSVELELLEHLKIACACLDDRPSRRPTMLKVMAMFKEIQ
Procedure, shortened: as §1

[11] = test system: LOC_OS01G57100-cb003
Procedure, shortened: as §1

[12] = test system: LOC_OS01G60330-cb001
Procedure, shortened: as §1

[13] = test system: LOC_OS01G60700-cb002
Procedure, shortened: as §1

[14] = test system: LOC_OS01G63280-cb003
Procedure, shortened: as §1

[15] = test system: LOC_OS01G67340-cb003
Procedure, shortened: as §1

[16] = test system: LOC_OS01G70970-cb002
Procedure, shortened: as §1

[17] = test system: LOC_OS02G07810-cb001
Procedure, shortened: as §1

[18] = test system: LOC_OS02G08530-cb003
Procedure, shortened: as §1

[19] = test system: LOC_OS02G14120-cb001
Procedure, shortened: as §1

[20] = test system: LOC_OS02G17970-cb001
Procedure, shortened: as §1
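Note: purified Escherichia coli-expressed rice kinase domain construct.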

| SMILES | thermal shift delta Tm [1] [°C] | thermal shift delta Tm [2] [°C] | thermal shift delta Tm [3] [°C] | thermal shift delta Tm [4] [°C] | thermal shift delta Tm [5] [°C] | thermal shift delta Tm [6] [°C] | thermal shift delta Tm [7] [°C] | thermal shift delta Tm [8] [°C] | thermal shift delta Tm [9] [°C] | thermal shift delta Tm [10] [°C] | thermal shift delta Tm [11] [°C] | thermal shift delta Tm [12] [°C] | thermal shift delta Tm [13] [°C] | thermal shift delta Tm [14] [°C] | thermal shift delta Tm [15] [°C] | thermal shift delta Tm [16] [°C] | thermal shift delta Tm [17] [°C] | thermal shift delta Tm [18] [°C] | thermal shift delta Tm [19] [°C] | thermal shift delta Tm [20] [°C] |
| --- | --- | --- | --- | --- | --- | --- | --- | --- | --- | --- | --- | --- | --- | --- | --- | --- | --- | --- | --- | --- |
| COc1cc2ncnc(Nc3cccc(Cl)c3)c2cc1OC [AG-1478 (Tyrphostin AG-1478)] | 1.49 | 1.82 | 0.65 | 0.5 | 0.56 | 0.99 | 1.07 | 2.73 | 0.17 | 1.69 | 1.76 | 1.26 | 1.02 | 0.95 | 0.94 | 0.55 | 1.34 | 1.69 | 6.87 | 1.37 |
| N#Cc1ccc2ncnc(NCCc3ccccc3)c2c1 [Senexin A] | 1.49 | 1.5 | 0.41 | 0.25 | 0.78 | 0.95 | 0.66 | 0.42 | 0.41 | 2.96 | -0.12 | 0.74 | -0.36 | 0.25 | 0.38 | 0.3 | -0.71 | 2.47 | 2.47 | 0.28 |
| CCN(C)S(=O)(=O)Nc1ccc(F)c(C(=O)c2c[nH]c3ncc(-c4cnc(C5CC5)nc4)cc23)c1F | 1.92 | 0.92 | 1.18 | 0.03 | 2.04 | 0.51 | 3.55 | 1.01 | 0.11 | 0.72 | 1.23 | 1.8 | 0.8 | 7.4 | 0.55 | 0.37 | 0.74 | 0.59 | -0.46 | 0.71 |
| COC(=O)N[C@@H](C)CNc1nccc(-c2cn(C(C)C)nc2-c2cc(Cl)cc(NS(C)(=O)=O)c2F)n1 [Encorafenib (LGX818)] | 0.41 | 0.83 | 0.1 | -0.12 | 5.56 | 0.28 | 0.05 | 0.2 | 0.1 | 0.5 | 1.3 | 0.6 | 1.13 | 16.6 | 0.27 | 0.24 | 0.09 | 0.83 | 1.23 | 0.55 |
| CS(=O)(=O)N1CCN(Cc2cc3nc(-c4cccc5[nH]ncc45)nc(N4CCOCC4)c3s2)CC1 [Pictilisib (GDC-0941)] | 1.2 | 0.47 | 0.85 | 0.43 | 1.21 | 0.24 | 0.57 | 2.14 | -0.08 | -0.11 | 0.25 | 2.44 | 0.85 | -0.25 | -0.42 | 0.62 | 0.7 | 1.22 | 0.32 | 0.17 |
| COc1ccc(C(=O)Nc2sc3c(c2C(N)=O)CCCC3)cc1OC | 0.61 | 0.58 | 0.36 | 0.6 | 0.19 | 0.49 | 0.46 | 0.85 | 0.45 | 1.28 | 1.3 | 1.24 | 1.23 | 0.62 | 1.69 | 0.41 | 1.01 | 2.12 | 2.58 | 0.27 |
| O=C(NOCCO)c1ccc2cncn2c1Nc1ccc(I)cc1F | 1.18 | 5.7 | 1.31 | 1.55 | 3.41 | 0.59 | -0.21 | 1.12 | 0.54 | 0.41 | 1.19 | -0.56 | 0.86 | 0.2 | -0.68 | -0.05 | 1.14 | 0.47 | -1.25 | 1.62 |
